Most compounds without a hit are left out; they make up all but 1.3% or so of the library.
S1P2 antag = human S1P2 receptor antagonists, primary screen, cell-based. 97,000 compounds, 0.21% hits. inhibition, % at 5 µM. AID 736, 2007. cell-based S1P2 antagonist assay, inhibition at 5 uM; in the data active means inhibition above about 45%;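 further: CRE beta-lactamase reporter cells expressing human S1P2 stimulated with S1P; 0% = agonist at EC80 alone and 100% = agonist plus reference antagonist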
GALR2 ag = GALR2 receptor agonists, primary screen, cell-based | Galanin receptor type 2 (Homo sapiens), O43603 | GALR2-expressing cells, agonist activation read-out | activation, % (concentration not given with the values) | 140,000 compounds, 0.48% hits | AID 803, 2007; in the data active means activation above about 5%, passing the limit was not always enough;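 further: 0% = vehicle buffer wells and 100% = reference agonist at full effect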
Target sequence (O43603 whole entry, looked up): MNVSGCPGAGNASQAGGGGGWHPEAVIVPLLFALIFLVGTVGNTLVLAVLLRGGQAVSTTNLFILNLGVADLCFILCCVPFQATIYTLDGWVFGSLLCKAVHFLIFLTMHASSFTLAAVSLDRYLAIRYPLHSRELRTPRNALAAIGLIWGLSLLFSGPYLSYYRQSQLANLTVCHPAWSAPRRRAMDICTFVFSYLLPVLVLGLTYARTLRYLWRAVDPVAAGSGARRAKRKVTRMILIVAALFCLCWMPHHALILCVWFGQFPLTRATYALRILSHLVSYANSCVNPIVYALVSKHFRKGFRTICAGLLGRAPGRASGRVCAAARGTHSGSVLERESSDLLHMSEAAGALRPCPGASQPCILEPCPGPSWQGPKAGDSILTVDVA
GALR2 antag = GALR2 antagonists in receptor-expressing cells, primary screen. Galanin receptor type 2 (Homo sapiens), O43603. antagonist mode. inhibition, % at 4 µM. 140,000 compounds, 0.39% hits. AID 828, 2007; in the data active means inhibition above about 27%;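 further: cells stimulated with galanin 1-16 at roughly its EC80; 0% = agonist challenge control and 100% = basal control without agonist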
S1P2 ag = S1P2 receptor agonists, primary screen, cell-based; 97,000 compounds, 0.46% hits; activation, % at 4.5 µM; Sphingosine 1-phosphate receptor 2 (Homo sapiens), O95136; S1P2-expressing cell line, agonist reporter read-out; in the data active means activation above about 16%;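 further: 0% = vehicle low control and 100% = maximal reference agonist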
Phagocytosis inh = inhibitors of macrophage phagocytosis, primary screen, imaging, J774A.1 cells, IgG beads; J774A.1 macrophage IgG-bead phagocytosis; inhibition, % at 5 µM; 110,000 compounds, 0.07% hits;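 active means inhibition above the mean of the plate negative controls plus 5 SD, cut at about 13% in these data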;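 further: phagocytic index as fraction of beads internalized from green versus red external bead signal; plate controls were DMSO negative control for no effect and cytochalasin-D positive control for full effect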
* hit, by the source's call; . = not tested or not shown; + = active, no number; [ ] = dose if it differs, or a comment.

SMILES	S1P2 antag	GALR2 ag	GALR2 antag	S1P2 ag	Phagocytosis inh
NC(=O)CC[C@@H]1NC(=O)[C@@H]2CCCN2C(=O)c2cc([N+](=O)[O-])cc(I)c2NCCCC[C@@H](C(=O)NC(CC(=O)O)C(N)=O)NC1=O (some centres not stated)	.	-1	7	.	.
Cc1ccc(C2CC(c3ccccc3)=NN2c2ccccc2)o1 (configuration not stated)	.	7.1*	-9	.	-4
CCOc1ccc2c(c1)-c1c(ssc1=S)C(C)(C)N2C(=O)c1ccco1	.	-1	-3	.	91*[artifact]
Cc1cc(-n2c(C)cc(C(=O)CSc3nnc4sc5ccccc5n34)c2C)no1	-14	-3	-3	-2	1
O=C(Nc1cccc2ncccc12)C12CC3CC(CC(C3)C1)C2	-9	0	-14	-4	-2
CCOCC(=O)Nc1nnc(COC)s1	1	0	-2	-4	2
O=C(Nc1ccc2c(c1)OCO2)C1CCCN1C(=O)OCc1ccccc1 (configuration not stated)	.	-3	16	.	-1
O=C(CSC1=NCCS1)Nc1ccnc2ccccc12	.	-2	35*	.	-1
CC(Cc1cccs1)NC(=O)Nc1cccc(Cl)c1 (configuration not stated)	-12	-4	5	-7	0
CN(C)S(=O)(=O)c1cccc(-c2nn(-c3ccccc3)cc2/C=C(\C#N)c2nc3ccccc3[nH]2)c1	.	7.3*	-7	.	-6
CC(C)(C)OC(=O)N[C@@H](Cc1ccccc1)c1nnc(S(=O)(=O)Cc2ccccc2)o1	12	2	35*	-4	4
CCOc1ccc(N(C(C)=O)c2nc(C)cc(C)c2C#N)cc1	5	-4	5	-3	.
CCOC(=O)Cc1csc(NC(=S)NC(=O)C(C)(C)C)n1	.	0	4	.	0
COc1ccc(/C=c2\sc3nc(-c4ccccc4)c(-c4ccccc4)n3c2=O)cc1OC	-3	-2	-14	22*	-2
CC(NCc1ccc(-c2ccccc2)cc1)C(O)c1ccccc1 (configuration not stated)	.	0	-6	.	-5
CCN(CC)c1ncnc2c1ncn2Cc1c(Cl)cccc1Cl	-75	1	-2	19*	.
O=C(OCc1nc2ccc(Cl)cc2n1CCO)c1ccccc1	.	-2	6	.	-5
O=C(NCc1ccco1)c1cc2ccc(O)cc2oc1=O	-174	145*	-70	82*	0
COc1cccc(C2C(C(=O)OCc3ccccc3)=C(C)Nc3ncnn32)c1OC (configuration not stated)	-2	0	-14	-6	0
COc1ccc(S(=O)(=O)N2CCN(c3ccc4nnc(-c5ccc(F)cc5)n4n3)CC2)cc1	48*	1	-4	-7	-1
C=CCN1C(=O)N/C(=C/c2ccc(C)o2)C1=O	.	0	-6	.	-4
CC(C)(C)c1cc(S(=O)(=O)CCc2ccccn2)cc(C(C)(C)C)c1F	-7	-2	-11	-4	153*
c1cncc(-c2nc(NCC3COc4ccccc4O3)c3ccccc3n2)c1 (configuration not stated)	-7	-1	5	4	-1
N=c1c(-c2nc3ccccc3[nH]2)cc(C(=O)c2ccco2)nn1-c1ccccc1	.	0	0	.	-1
CC(=O)c1ccc(N2CCN(C(=O)c3ccco3)CC2)c(F)c1	-3	-3	2	2	+
SMILES	S1P2 antag	GALR2 ag	GALR2 antag	S1P2 ag	Phagocytosis inh
COc1ccc2cc3c(N)nn(C(=O)c4cccc([N+](=O)[O-])c4)c3nc2c1	.	8.0*	-2	.	-12
CC(C)Cn1c(N)c(C(=O)CSc2ccc3c(c2)OCCO3)c(=O)n(C)c1=O	54*	-2	11	-3	.
O=C(CCc1ccccc1)NNC(=S)NC(=O)c1ccccc1	-1	-2	-1	-9	.
O=C(Nc1ccc(N2CCN(C(=O)c3ccco3)CC2)c(Cl)c1)c1cc2ccccc2o1	65*	-3	16	-9	0
CCN(CC)c1ncn(Cc2c(Cl)cccc2Cl)c2ncnc1-2	-34	-1	-7	18*	.
CS(=O)(=O)CCC(C(=O)OCc1ccc(Cl)cc1)N1C(=O)c2ccccc2C1=O (configuration not stated)	.	-1	8	.	1
CCN(CC)c1ccc2cc(S(=O)(=O)c3ccc(C)cc3)c(=O)oc2c1	.	6.0*	3	.	-1
COc1ccc(S(=O)(=O)NCC(c2cccnc2)N2CCN(c3ccccc3OC)CC2)cc1C (configuration not stated)	14	-2	-11	-1	.
